Source: PubChem BioAssay
Most compounds without a hit are left out; they make up all but 3.8% or so of the library.
Mtb hypoxia inh: reduces hypoxia-regulated biosensor signal in M. tuberculosis. M. tuberculosis hypoxia-regulated fluorescent reporter, fluorescence. fluorescence inhibition, % (no concentration beside the values). 300,000 tested, 0.1% active; in the data active = fluorescence inhibition mostly above about 23%, no sharp cut-off; inactive = mostly below about 17%
PrPC TRFRET: reduces human prion protein on the cell surface | P04156 | cell surface PrPC, TR-FRET read-out | inhibition, % at 13.8 µM | 370,000 tested, 0.43% active | AID 720596; in the data active = inhibition above about 24%; note: 0% = median of the test wells and 100% = reference compound wells
PrP UTR inh: suppresses PrP 5' UTR mRNA reporter expression; cell-based PrP 5' UTR mRNA reporter, plate reader; 340,000 tested, 0.35% active; inhibition, % (no concentration beside the values); in the data active = inhibition above about 52%; note: 0 = median of the neutral control wells
Y pestis TopoI: Y. pestis Topo-I inhibition via cleavage products. Y. pestis Topo-I cleavage product accumulation, plate reader. activity, % at 10 µM. 360,000 tested, 0.064% active; in the data active = activity above about 50%, passing the limit was not always enough
GDH-TPI counter: GDH-TPI coupled enzyme inhibition counter-screen; inhibition, % at 4.8 µM; AID 588335; 360,000 tested, 1.2% active; GDH-TPI coupled enzyme counterscreen, NADH absorbance; in the data active = inhibition above about 30%;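 note: 0% = DMSO wells and 100% = wells lacking the enzyme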
Mtb FBA inh: Mtb fructose-bisphosphate aldolase inhibition | purified M. tuberculosis FBA, fluorescence read-out | inhibition, % at 1 µM | 360,000 tested, 2.3% active | AID 588726; in the data active = inhibition above about 27%;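 note: 0% = vehicle and 100% = reference inhibitor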
Target sequence (P9WQA3 whole entry, looked up): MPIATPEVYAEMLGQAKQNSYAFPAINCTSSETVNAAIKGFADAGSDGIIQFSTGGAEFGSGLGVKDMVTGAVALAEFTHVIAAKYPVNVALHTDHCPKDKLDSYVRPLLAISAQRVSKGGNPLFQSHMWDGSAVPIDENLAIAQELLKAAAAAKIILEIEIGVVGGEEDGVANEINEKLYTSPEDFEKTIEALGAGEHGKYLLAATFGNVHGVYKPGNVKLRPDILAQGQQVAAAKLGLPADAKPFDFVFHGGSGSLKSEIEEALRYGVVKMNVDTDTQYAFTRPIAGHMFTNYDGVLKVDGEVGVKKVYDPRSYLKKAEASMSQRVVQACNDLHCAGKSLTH
The depositor's hits bear a star; . = no result given; + = active, no number.

SMILES	Mtb hypoxia inh	PrPC TRFRET	PrP UTR inh	Y pestis TopoI	GDH-TPI counter	Mtb FBA inh
COc1cc(/C=C/c2nc3ccccc3c(=O)[nH]2)ccc1O	.	-7	.	-3	41*	-3
CCOC(=O)c1ccc(NC(=O)c2sc3nc(N4CCOCC4)c4c(c3c2N)CCCC4)cc1	7	4	2	8	14	9
COc1cccc(-n2c(O)c(C=Nc3c(C)n(C)n(-c4ccccc4)c3=O)c(=O)[nH]c2=O)c1	.	5	-7	1	21	-2
CN1CCCN(C(=O)c2ccc(Br)s2)CC1	-3	-7	-27	-2	2	-2
CCc1nnc(NC(=O)/C=C/c2ccco2)s1	-3	-3	-58	-2	47*	-2
COC(=O)c1ccc(C2NC(=S)N(c3ccccc3)C(C)=C2C(=O)Nc2ccccc2OC)cc1 (stereo not drawn)	0	4	0	1	8	+
Cc1cc(=S)[nH]c(=S)[nH]1	13	3	-5	-4	35*	-1
Cc1noc(/C=C/N(C)C)c1S(=O)(=O)N1CCCC(C(=O)NCc2ccccc2Cl)C1 (stereo not drawn)	2	-1	0	2	32*	-1
Cc1ccc2nc(-c3ccc(NC(=O)COC(=O)c4ccc(Br)o4)cc3)sc2c1	-9	-3	17	-1	25	21
c1ccc2c(c1)NC1(CCCCCC1)n1c-2nc2ccccc21	9	-1	-74	0	12	161*
Cc1ccccc1N/N=C/c1sc(=O)n(Cc2cccc(C(=O)O)c2)c1Cl	.	0	-11	0	39*	-2
CSCCC(NC(C)=O)C(=O)Oc1ccc2c3c(c(=O)oc2c1)CCCC3 (stereo not drawn)	2	0	-3	1	6	+
COc1ccccc1Cc1c(-c2ccco2)nc2c(C)cc(Br)cn12	.	.	.	.	.	0
Cc1cccc(C2=NN(c3ccc(Br)cc3)[C@@H](C(=O)N3CCOC3=O)[C@@H]2c2ccc(F)cc2)c1	.	4	-22	-8	11	42*
COc1ccc(CC(=O)Nc2ccc3c(c2)OC2(CCCC2)O3)c(OC)c1	.	2	.	3	-4	1
Cc1ccc(S(=O)(=O)/N=C2/NC(=O)/C(=C\c3ccccc3)S2)cc1	2	2	2	14	39*	0
CCN1C(=O)C2C(c3ccc(C)cc3)N3C(=O)N(c4cccc(F)c4)C(=O)[C@@]3(C)C2C1=O (stereo partly drawn)	5	.	.	.	.	.
CC(CN=[N+]=[N-])CN1CCC(O)CCC1=O (stereo not drawn)	0	.	.	.	.	.
COc1cc(/C=N/NC(=S)NC2CC3CCC2C3)ccc1O (stereo not drawn)	.	-5	-28	-16	52*	-2
CC1(CC(=O)N/N=C/c2cc(Br)c(O)cc2O)OCCO1	.	-6	-28	-4	48*	3
CC(Oc1ccc2c(c1)oc(=O)c1ccccc12)C(=O)NCC1CCC(C(=O)O)CC1 (stereo not drawn)	.	5	-25	2	15	129*
O=C(NCc1cccs1)c1cccn2c(=O)c3sccc3nc12	6	1	-15	0	31*	6
O=C1N/C(=N/S(=O)(=O)c2ccccc2)S/C1=C/c1cccnc1	3	-6	-27	-1	33*	1
CC1(C)CC(=O)c2sc(NC(=O)CN3CCCCC3)nc2C1	6	-5	-23	-5	34*	1
O=C(O)c1cccc(-c2ccc(/C=N/n3cnnc3)o2)c1	.	-12	-39	5	35*	19
SMILES	Mtb hypoxia inh	PrPC TRFRET	PrP UTR inh	Y pestis TopoI	GDH-TPI counter	Mtb FBA inh
O=c1c2oc3ccccc3c2[nH]c(=S)n1-c1ccc(F)cc1	12	19	-9	-5	33*	3
O=C(Nc1ccc(C(=O)O)cc1)/C(=C\c1ccco1)NC(=O)c1ccc(Br)cc1	.	-13	.	4	40*	-1
COc1cc2c(cc1OC)C(C)=NCC2	.	-7	-19	-6	0	+
CC1=CN2C(=N)/C(=C/c3ccc([N+](=O)[O-])o3)C(=O)N=C2S1	1	1	-17	-6	9	-3
COc1ccc(-c2nc(-c3ccc4c(c3)OCO4)[nH]c2-c2ccc(OC)cc2)cc1	-4	22	-34	-5	16	136*
CN(C)/C=N/c1sc2c(c1C#N)CC(C)(C)NC2(C)C	.	-7	7	-3	36*	0
Cc1nn(-c2ccccc2)c(C)c1C=NNC(=O)CSc1nc2ccccc2c(=O)n1-c1ccccc1	13	.	.	.	.	.
COc1ccc(C(=O)/C=C/c2ccc(OCc3ccccc3)cc2)cc1CSCC(=O)O	11	-1	0	29	40*	0
N#Cc1c(C(F)(F)F)cc(=O)n2c1[nH]c1ccccc12	.	8	-56	-3	3	+
N=c1c(C(=O)NCC2CCCO2)cc2c(=O)n3ccccc3nc2n1Cc1ccc(F)cc1 (stereo not drawn)	3	-15	-32	-6	0	+
CC1(C)CC(=O)/C(=C(\O)Cc2ccccc2)C(=NCCc2ccccc2)C1	7	.	.	.	.	.
CN(C)N=C/C=C1\CC/C(=C\c2ccc(Br)cc2)C1=O	18	.	.	.	.	.
CCOC(=O)C(=CNc1cc(C(F)(F)F)ccc1N1CCOCC1)C(=O)OCC	6	2	-10	3	32*	0
O=C1NC(c2ccc3c(c2)OCO3)Nc2ccccc21 (stereo not drawn)	.	7	-59	-1	8	20
O=C(Nc1cccc(-c2nc3cccnc3s2)c1)c1ccco1	17	-6	-75	2	6	1
O=[N+]([O-])c1ccc(O)c(C=NNc2nn[nH]n2)c1	1	.	.	.	.	.
O=C(NN=CC1CC=CCC1)c1ccc(O)cc1O (stereo not drawn)	0	.	.	.	.	.
CCOC(=O)CC(C)=NNc1ccc([N+](=O)[O-])cc1[N+](=O)[O-]	11	.	.	.	.	.
CON=C(CNC(=O)c1cccc(Cl)c1)c1ccc(Cl)cc1	-6	.	.	.	.	.
CCOc1ccccc1N1CCN(Cc2cn[nH]c2-c2ccc(F)cc2)CC1	14	-5	2	0	2	31*
CCN1CC=C2C(C#N)=C(N)C(C#N)(C#N)C(c3cc(Cl)ccc3Cl)C2C1 (stereo not drawn)	2	-12	4	2	14	33*
N#C/C(=C/c1ccc(CNS(=O)(=O)c2ccccc2)o1)C(N)=O	2	-19	14	-7	37*	-1
O=S(=O)(N=C(c1ccc(Cl)cc1)N1CCOCC1)c1ccccc1	7	.	.	.	.	.
Cn1c(COc2ccccc2)nnc1SCC(=O)NC1CCCC1	-14	-2	-7	7	-7	3
COc1ccc(OC)c2c(C)cc(N3CCCN(C)CC3)nc12	2	0	-28	0	-1	31*
